These results are taken from PubChem BioAssay (NCI).

The panel holds about 79,000 compounds, 15% with a hit somewhere; the sample as a whole holds those more often. Calls of active or inactive are those of the source. Rule as the data show it: active = growth inhibition above about 70%; inactive = the rest.

A short description of this test: NCI Yeast Anticancer Drug Screen. Data for the rad50 strain (AID 155).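 Also: 0% = growth of vehicle-only cultures of the same strain.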 Particulars: S. cerevisiae rad50 strain growth inhibition; at 50.0 µM; active compounds read high. A digest of the protocol: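 Readout: growth inhibition relative to vehicle-treated cultures. Compound exposure was carried out in a genetically defined yeast strain deficient in DNA damage repair.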
For the compound `Cc1cc(O)oc(=O)c1`, the growth inhibition is -7.7% (inactive). As for `CCCCCCCCC1C(CCCCCCCC(=O)OC)C2(Cl)C(Cl)=C(Cl)C1(Cl)C2(Cl)Cl` (stereo not given), the figure is 25.6% (inactive). In the case of `CCOC(=O)C(=CNc1cccc(Cl)c1)C(=O)OCC` it was -2.8% (inactive). In the case of `COc1cc(C2C(C(=O)Nc3ccccc3C)=C(C)NC(C)=C2C(=O)Nc2ccccc2C)ccc1O` it was -27.1% (inactive); in that of `O=C(COc1ccc2c(=O)cc(-c3ccc(Cl)cc3)oc2c1)N1CCN(c2ccccc2)CC1`, 9.15% (inactive); in that of `O=C(Cc1nc2ccc(C(=O)c3ccccc3)cc2[nH]c1=O)C(=O)Nc1nc2ccccc2[nH]1`, -23.1% (inactive). Take `O=C(OCC1OC(OCc2ccccc2)C(OC(=O)c2ccccc2)C1OC(=O)c1ccccc1)c1ccccc1` (stereo not given): the growth inhibition is -10.2% (inactive).

Take `NC1=C(O)C(=O)C(c2ccccc2)O1` (stereo not given): the growth inhibition was -29.2% (inactive). As for `N#CCc1cn(-c2ccccc2)nn1`, the figure is -7.85% (inactive). As for `CC(C)=NNC(=S)NC12CC3CC(CC(C3)C1)C2`, the figure is 29.4% (inactive); as for `CONCc1ccc(C(=O)NC(C)C)cc1`, -10.6% (inactive); as for `NC(=O)OC1CCN(c2cccc(Cl)c2)C1` (stereo not given), -8.1% (inactive). Consider `O=C(O)CCn1cnc2c(=S)nc[nH]c21`, for which the growth inhibition was -23.2% (inactive). As for `CCCCCc1ccccn1`, the figure is 0.9% (inactive).

In the case of `CC(COC(=O)c1ccc(N)cc1)NC1CCCCC1` (stereo not given), the growth inhibition was -8.2% (inactive).

As to `COc1ccc(CC(=O)NCCc2ccc(OC)c(OC)c2OC)cc1`, the growth inhibition was 8.95% (inactive). In the case of `C[C@@H](C1CCC2C3C(=CC(=O)[C@@]21C)[C@H](C)[C@]1(CCC(=O)O1)C1OC31)[C@H]1C[C@]2(C)O[C@@](C)(O1)OC2(C)C` (stereo not given in full), the growth inhibition was -11.2% (inactive). In the case of `Nc1cc(=S)nc(N)[nH]1` it was 20.2% (inactive); in that of `COC(=O)Nc1nc2c(OC)c(OC)c(OC)cc2[nH]1`, -5.15% (inactive). In the case of `CCc1ccc(NS(=O)(=O)c2ccc3ccccc3c2)cc1` it was 96% (active). With `N#CC(C(=N/NC(N)=S)/C(=N/NC(N)=S)C(C#N)c1ccc(Cl)cc1)c1ccc(Cl)cc1` (stereo not given), the growth inhibition is -16.9% (inactive). As for `NC1=NC=NCN1c1ccc(N)cc1`, the figure is 1.65% (inactive).

Turning to `CCOC(=O)C1=CC2CCOC2O1` (stereo not given), the growth inhibition was -19.8% (inactive). For the compound `COc1cc(CNC(=S)CCCCCCCCCCC(C)C)ccc1O`, the growth inhibition is -20.1% (inactive).

On to `CNCCCCCCNc1cc(OC)cc2cccnc12`, for which the growth inhibition is 45% (inactive). In the case of `Cc1nn(C(=O)c2ccncc2)c2c1C(c1cccc([N+](=O)[O-])c1)SC(N)=N2` (stereo not given) it was -55.5% (inactive); in that of `CCN(CC)CC(=N)N(CC)c1ccccc1`, 26.5% (inactive); in that of `Cc1c2cnccc2c(C)c2c1c1ccccc1n2CCNCc1ccccc1`, 98.2% (active). As for `O=C(/C=C/c1ccccc1)c1cccc([N+](=O)[O-])c1`, the figure is 26% (inactive); as for `O=C(O)CC(CC(=O)O)c1ccc(F)cc1`, -2% (inactive). In the case of `CCCc1nnnn1C12CC3CC(CC(C3)C1)C2` it was 30.6% (inactive); in that of `Cc1cc(-c2ccccc2)n(C(C(=O)c2ccccc2)c2ccccc2)n1` (stereo not given), 13.8% (inactive); in that of `CC(=O)OCc1ccc(Cl)cc1Cl`, 3.65% (inactive). On to `[N-]=[N+]=Nc1cc(-c2ccccc2)nc2cc3c(cc12)OCO3`, for which the growth inhibition was -2.9% (inactive). On to `O=S(=O)(NCCNS(=O)(=O)c1ccccc1)c1ccccc1`, for which the growth inhibition is -10.4% (inactive).

In the case of `N#C/C1=C(\N)CCSSSC1`, the growth inhibition was 30.8% (inactive).

As to `c1ccc(CCN=C2c3ccccc3-n3cccc32)nc1`, the growth inhibition is 33.5% (inactive). In the case of `O=C1CSC(c2ccccc2)N1O` (stereo not given) it was -11.4% (inactive); in that of `CC(=O)OCC1OC(SC2=NC(=O)/C(=C/c3ccccc3)S2)C(OC(C)=O)C(OC(C)=O)C1OC(C)=O` (stereo not given), 40.2% (inactive). Turning to `CC1(C)CC(=O)C2(C)C(C1O)C2C1C2C(O)C(C)(C)CC(=O)C21C` (stereo not given), the growth inhibition is -11.2% (inactive).
